Bioassay records (PubChem)
KB-V1 MDR tox = KB-V1 MDR subline cytotoxicity; KB-V1 MDR cells viability, CellTiter-Glo, 72 h; actives 3.4% (n = 400,000); Potency, µM (top dose mostly 46.1 µM), most hits filed as cytotoxic; AID 1347076; also: nearly all actives have a fitted effect of over 60% in size
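KB-V1 MDR subline cells in DMEM (phenol-red free, 10% FBS) exposed to compounds in qHTS concentration series for 72 h at 37 degrees C. Viability read by CellTiter-Glo luminescence; concentration-effect curves fitted after normalization and correction.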
HT1080NT lethal = kills 2HG-producing HT-1080-NT fibrosarcoma cells; HT-1080-NT fibrosarcoma viability, CellTiter-Glo ATP luminescence, 48 h; Potency, µM (doses to about 46.1 µM), actives largely listed as cytotoxic; actives 1.6% (n = 360,000);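 also: NT is the 2HG producing partner of a matched IDH1 knockdown line; nearly all actives have a fitted effect of over 55% in size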
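Viability by CellTiter-Glo luminescence after 48 h compound exposure at 37C of HT-1080-NT cells (750/well, RPMI, 5% FBS). % activity scaled between DMSO wells and medium-only wells, then curve-fitted and categorized by curve class.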
HepG2 tox = HepG2 cytotoxicity, counter-screen for TGF-b inhibitors; HepG2 CAGA-GFP viability, ATP luminescence, 18 h; actives 0.76% (n = 410,000); Potency, µM (highest dose often 46.1 µM), most hits filed as cytotoxic
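HepG2 CAGA-GFP cells (1000/well, DMEM with 1% FBS) received compound, then TGF-beta at 500 pg/mL final, and were incubated 18 hours at 37 degrees C. Viability was read by CellTiter-Glo luminescence. Media-only wells were set as complete cell-killing and DMSO as no toxicity.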
KB-3-1 cytotox = KB-3-1 parental cell cytotoxicity; Potency, µM (doses to about 46.1 µM), hits mostly cytotoxic; KB-3-1 viability, CellTiter-Glo ATP luminescence, 72 h; AID 1347075; actives 1.4% (n = 400,000); also: nearly all actives have a fitted effect of over 60% in size
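Cytotoxicity in the drug-sensitive parental line KB-3-1 was scored as loss of CellTiter-Glo luminescence following 72 h incubation with compound. Values come from curve fitting of normalized concentration-response data.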
TGFb inhibitor = inhibitors of TGF-b signaling; actives 1.2% (n = 410,000); Potency, µM (doses to about 46.1 µM), hits mostly inhibitors; HepG2 CAGA-GFP TGF-b/SMAD3 reporter, GFP fluorescence, 18 h; TGF-beta stimulated, 500 pg/mL final; AID 588855; also: nearly all actives have a fitted effect of over 65% in size
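TGF-beta reporter screen: HEPG2 CAGA-GFP, 1% FBS, 500 pg/mL TGF-beta final, 18 h; per-cell GFP summed per well; curves fitted and categorized by class.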
HT1080 IDH1KD tx = toxicity to HT-1080 IDH1 knockdown cells (counter line); HT-1080 IDH1 knockdown viability, ATP luminescence, 48 h; Potency, µM (doses to about 46.1 µM), actives largely listed as cytotoxic; actives 2% (n = 360,000); AID 686971
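% activity derives from luminescence (CellTiter-Glo), normalised to DMSO and no-cell wells. HT-1080-IDH1KD cells, 750/well, had 48 h compound exposure at 37 °C.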
Large screens that a line does not name were inactive. Most compounds without a hit are left out; they make up all but 6.6% or so of the library. Calls follow the shape of the dose curve; as a rule, active = well fitted curve in the direction sought with a large enough effect; inconclusive = small, poorly fitted or top-dose-only effect, or another doubt; inactive = no such curve, though single readings can be large; an effect the other way counts as inactive or inconclusive.

CC(=O)Nc1ccccc1C(=O)OCc1ccc(C(=O)c2ccccc2)cc1	KB-V1 MDR tox 6.51µM, HT1080NT lethal inconclusive, KB-3-1 cytotox inconclusive, HT1080 IDH1KD tx inconclusive
Cc1nnc2ccc(-c3cccc(C(F)(F)F)c3)nn12	KB-V1 MDR tox 11.6µM
CC(C)c1ccc(NC(=O)Nc2nc(C(N)CCc3ccccc3)cs2)cc1 (stereo unspecified)	KB-V1 MDR tox inconclusive, HT1080NT lethal inconclusive, HepG2 tox 7.9µM, KB-3-1 cytotox inconclusive, TGFb inhibitor inconclusive, HT1080 IDH1KD tx 13µM
CC(C)CC(N)c1csc(NC(=O)Nc2ccccc2-c2ccccc2)n1 (stereo unspecified)	KB-V1 MDR tox inconclusive, HT1080NT lethal inconclusive, TGFb inhibitor inconclusive
COc1cc2[nH]c(=O)n(Cc3ccc(C(=O)N4CCN(c5ccc(Cl)cc5)CC4)cc3)c(=O)c2cc1OC	TGFb inhibitor inconclusive (no result: HT1080NT lethal, HT1080 IDH1KD tx)
CCOC(=O)[C@]12Cc3ccccc3[C@H]1N(Cc1ccccc1)C(=O)c1cc(F)c(F)cc12	KB-V1 MDR tox 10.3µM, HT1080NT lethal inconclusive, KB-3-1 cytotox 23.1µM, HT1080 IDH1KD tx inconclusive (no result: HepG2 tox, TGFb inhibitor)
Cc1cccc(C2CC(=O)Oc3c2c(=O)oc2ccccc32)c1 (stereo unspecified)	none (no result: HT1080NT lethal, HT1080 IDH1KD tx)
COc1cccc(OC)c1-c1nn2c(-c3n[nH]c4c3CCC4)nnc2s1	KB-V1 MDR tox inconclusive, KB-3-1 cytotox inconclusive, TGFb inhibitor inconclusive (no result: HT1080NT lethal, HT1080 IDH1KD tx)
CC(=O)Nc1ccccc1C(=O)OCC(=O)c1ccc2ccccc2c1	KB-V1 MDR tox 14.6µM, HT1080NT lethal inconclusive
COc1ccc(NC(=O)C2CCCN(S(=O)(=O)c3ccc4c(c3)oc(=O)n4C)C2)cc1OC (stereo unspecified)	TGFb inhibitor inconclusive
O=C1CC(c2ccc(F)cc2)c2c(c3ccccc3oc2=O)O1 (stereo unspecified)	none (no result: HT1080NT lethal, HT1080 IDH1KD tx)
O=C(O)CSCC(=O)N(Cc1ccccc1)c1nc(-c2ccccc2)c(-c2ccccc2)s1	TGFb inhibitor inconclusive
CC(=O)O[C@H]1C[C@@H]2OC3C=C(C)CCC3(C)[C@@]1(C)[C@@]21CO1 (stereo partly specified)	KB-V1 MDR tox 1.64µM, HT1080NT lethal inconclusive, KB-3-1 cytotox 2.31µM, TGFb inhibitor 1.26µM (no result: HT1080 IDH1KD tx)
CN1C[C@H](CO)C[C@@H]2c3cccc4[nH]cc(c34)C[C@H]21	none
CC1CCC[C@H](O)CCCCCc2cc(O)cc(O)c2C(=O)O1 (stereo partly specified)	KB-V1 MDR tox 20.6µM
COc1ccc(OCC(=O)N2CCN(CCc3ccccn3)CC2)cc1	none (no result: HT1080NT lethal, HT1080 IDH1KD tx)
Oc1cc(Cl)cc(Cl)c1Cl	TGFb inhibitor inconclusive
C[C@H]1CCC[C@H](O)CCCCCc2cc(O)cc(O)c2C(=O)O1	KB-V1 MDR tox inconclusive, KB-3-1 cytotox inconclusive, TGFb inhibitor inconclusive, HT1080 IDH1KD tx inconclusive
COc1cc2c(cc1/C=C/[N+](=O)[O-])OCO2	HT1080NT lethal 4.1µM, KB-3-1 cytotox inconclusive, TGFb inhibitor inconclusive, HT1080 IDH1KD tx 8.2µM
C[C@H](CO)N1C[C@H](C)[C@@H](CN(C)Cc2ccc(-c3ccccc3)cc2)Oc2c(NC(=O)c3ccncc3)cccc2C1=O	HT1080NT lethal inconclusive, KB-3-1 cytotox inconclusive, TGFb inhibitor inconclusive
Cc1ccc(Cn2cccc(C(=O)Nc3ccc4c(c3)OCCO4)c2=O)cc1	KB-V1 MDR tox inconclusive, TGFb inhibitor inconclusive (no result: HT1080NT lethal, HT1080 IDH1KD tx)
C[C@H]1CCC[C@@H](O)CCC/C=C/c2cc(O)cc(O)c2C(=O)O1	KB-V1 MDR tox inconclusive, HT1080NT lethal inconclusive, TGFb inhibitor inconclusive, HT1080 IDH1KD tx 8.91µM
